Measured values taken from ChEMBL document CHEMBL1961873, “Compounds: GSK PKIS; Assays: Nanosyn kinase panel” (2012).

Each compound was assayed against Rho-associated protein kinase 1 (Homo sapiens) (UniProt Q13464). Conditions: at 1 µM.
Chain of Rho-associated protein kinase 1 (Homo sapiens) (Q13464 2-1354 limits assumed): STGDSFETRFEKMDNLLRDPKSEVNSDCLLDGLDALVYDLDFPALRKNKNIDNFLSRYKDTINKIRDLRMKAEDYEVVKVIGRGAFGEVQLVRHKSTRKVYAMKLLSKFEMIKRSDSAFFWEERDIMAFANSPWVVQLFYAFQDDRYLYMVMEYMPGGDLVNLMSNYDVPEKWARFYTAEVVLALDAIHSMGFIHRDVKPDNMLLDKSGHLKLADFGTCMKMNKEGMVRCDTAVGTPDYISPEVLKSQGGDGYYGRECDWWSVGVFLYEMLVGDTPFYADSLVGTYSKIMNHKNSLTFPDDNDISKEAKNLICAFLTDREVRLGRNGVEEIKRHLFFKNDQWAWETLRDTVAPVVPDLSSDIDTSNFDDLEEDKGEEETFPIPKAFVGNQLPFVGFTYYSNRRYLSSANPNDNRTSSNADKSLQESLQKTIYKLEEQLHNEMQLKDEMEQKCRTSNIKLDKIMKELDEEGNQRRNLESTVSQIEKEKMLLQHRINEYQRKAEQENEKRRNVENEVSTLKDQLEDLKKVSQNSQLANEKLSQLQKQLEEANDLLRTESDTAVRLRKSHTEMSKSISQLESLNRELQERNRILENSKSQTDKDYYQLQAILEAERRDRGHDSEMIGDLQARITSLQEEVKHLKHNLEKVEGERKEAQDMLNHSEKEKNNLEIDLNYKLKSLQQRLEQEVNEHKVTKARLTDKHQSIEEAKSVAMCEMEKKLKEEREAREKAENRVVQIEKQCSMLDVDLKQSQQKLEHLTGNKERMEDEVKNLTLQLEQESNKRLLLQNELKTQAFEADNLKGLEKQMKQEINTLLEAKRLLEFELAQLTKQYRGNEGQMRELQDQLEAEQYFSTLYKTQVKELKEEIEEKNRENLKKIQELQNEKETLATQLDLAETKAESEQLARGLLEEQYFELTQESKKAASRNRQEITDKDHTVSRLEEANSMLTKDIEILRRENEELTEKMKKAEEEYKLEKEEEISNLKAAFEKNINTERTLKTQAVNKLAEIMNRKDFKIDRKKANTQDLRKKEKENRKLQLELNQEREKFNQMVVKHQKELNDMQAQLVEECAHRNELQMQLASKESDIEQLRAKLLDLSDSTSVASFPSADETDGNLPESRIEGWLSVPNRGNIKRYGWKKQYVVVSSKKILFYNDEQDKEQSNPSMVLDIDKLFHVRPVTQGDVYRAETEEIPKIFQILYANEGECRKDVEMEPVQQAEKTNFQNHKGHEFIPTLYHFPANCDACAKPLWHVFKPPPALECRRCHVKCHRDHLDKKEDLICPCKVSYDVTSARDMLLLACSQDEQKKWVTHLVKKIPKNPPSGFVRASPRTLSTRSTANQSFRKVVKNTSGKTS

Compound | inhibition
c1ccc(COc2ccc(Nc3ncnc4ccc(-c5ccco5)cc34)cc2)cc1 | -0.24%
COC(=O)Nc1nc2ccc(S(=O)(=O)c3ccc(NC(=O)Nc4cc(C(F)(F)F)ccc4F)cc3)cc2[nH]1 | 2.05%
CN(C)CCOc1ccc(-c2nc(-c3ccncc3)c(-c3ccc4c(c3)CC/C4=N\O)[nH]2)cc1 | 1.11%
CS(=O)(=O)CCNCc1ccc(-c2ccc3ncnc(Nc4ccc(OCc5ccccc5)c(C(F)(F)F)c4)c3c2)o1 | 2.14%
COc1cc2ncn(-c3cc(OCc4ccccc4C(F)(F)F)c(C(=O)N(C)C)s3)c2cc1OC | 0.34%
CC(C)COC(=O)c1ccc2c(c1)/C(=C/Nc1ccc(S(N)(=O)=O)cc1)C(=O)N2 | 30.2%
CCc1nn2ncccc2c1-c1ccnc(NC2CC2)n1 | 1.83%
CN1CCC(n2cnc(-c3ccc(F)cc3)c2-c2ccnc(Nc3ccccc3)n2)CC1 | 0.32%
FC(F)(F)c1cccc(-c2nn3ncccc3c2-c2ccnc(Nc3ccc4c(c3)OCCO4)n2)c1 | 2.47%
COc1ccc2[nH]c3c4[nH]c5ccc(OC)cc5c4c4c(c3c2c1)C(=O)NC4=O | 7.02%
CNC(=O)c1cccc(C#Cc2cncnc2Nc2ccc(OCc3cccc(F)c3)c(Cl)c2)c1 | -0.1%
COc1cc(N2CCN(C(C)C)CC2)ccc1Nc1nc(Nc2ccc(F)cc2C(N)=O)c2cc[nH]c2n1 | 23.5%
Fc1ccc(-c2cc(-c3c[nH]nc3-c3ccccn3)ccn2)cc1 | 1.54%
COc1cc2c(cc1Nc1nc(Nc3ccsc3C(N)=O)c3cc[nH]c3n1)N(C(=O)CN(C)C)CCC2(C)C | 66.5%
Fc1ccc(-c2nn3ccccc3c2-c2ccncc2)cc1 | 4.95%
CCCN(CCS(C)(=O)=O)Cc1ccc(-c2ccc3ncnc(Nc4ccc(OCc5cccc(F)c5)c(Cl)c4)c3c2)o1 | 0.05%
COc1cc(/C=N/Nc2ncnc3[nH]ncc23)ccc1O | 5.67%

Compound | inhibition
c1cc(-c2cnn3nc(N4CCOCC4)ccc23)nc(NC2CC2)n1 | 5.25%
CN1CCC(n2cnc(-c3ccc(F)cc3)c2-c2ccnc(N)n2)CC1 | 1.34%
Fc1ccc(-c2nn3ncccc3c2-c2ccnc(Nc3ccc4c(c3)OCCO4)n2)cc1 | 1.7%
COc1ccc(-c2oc3ncnc(N)c3c2-c2ccc(NC(=O)Nc3cc(C(F)(F)F)ccc3F)cc2)cc1 | 11.5%
CCN(CC)S(=O)(=O)c1ccc(OC)c(Nc2ncc(-c3ccccc3)o2)c1 | 2.02%
Cc1ccc(O)cc1Nc1ccnc2cc(-c3ccccn3)ccc12 | 3.92%
COc1ccc(-c2nn3ncccc3c2-c2ccnc(Nc3ccc4c(c3)OCCO4)n2)cc1 | 0.84%
COc1cccc(-n2ncc3c(N/N=C/c4ccc(F)cc4)ncnc32)c1 | 1.49%
CC1=C(C(=O)Nc2cc(Cl)c3[nH]ncc3c2)C(c2ccc(C(F)(F)F)cc2)CC(=O)N1 (stereo not drawn) | 84%
COc1cccc(-c2c[nH]c3c(N/N=C/c4ccncc4)ncnc23)c1 | 7.68%
CC(C)(CO)CNC(=O)c1ccc2c(c1)/C(=N/Nc1ccc(S(N)(=O)=O)cc1)C(=O)N2 | 5.01%
NS(=O)(=O)c1ccc(N/N=C2\C(=O)Nc3ccc4ncccc4c32)cc1 | 38.4%
CCn1c(-c2nonc2N)nc2cnc(Oc3cccc(NC(=O)c4ccc(N(C)C)cc4)c3)cc21 | 87.1%
c1ccc(-c2nc3n(c2-c2ccc4c(c2)OCO4)CCC3)nc1 | 5.65%
NC(=O)c1sc(-n2cnc3ccc(C(F)(F)F)cc32)cc1OCc1ccccc1Br | 3.95%
COc1ccc(-c2cc3c(N)ncnc3o2)cc1 | 1.74%
N#Cc1c(NC(=O)c2ccc(F)cc2)sc2c1CCCC2 | 1.82%

These compounds were tested against Rho-associated protein kinase 2 (Homo sapiens) (UniProt O75116). Conditions: at 0.1 µM.
Chain of Rho-associated protein kinase 2 (Homo sapiens) (O75116 whole entry, looked up): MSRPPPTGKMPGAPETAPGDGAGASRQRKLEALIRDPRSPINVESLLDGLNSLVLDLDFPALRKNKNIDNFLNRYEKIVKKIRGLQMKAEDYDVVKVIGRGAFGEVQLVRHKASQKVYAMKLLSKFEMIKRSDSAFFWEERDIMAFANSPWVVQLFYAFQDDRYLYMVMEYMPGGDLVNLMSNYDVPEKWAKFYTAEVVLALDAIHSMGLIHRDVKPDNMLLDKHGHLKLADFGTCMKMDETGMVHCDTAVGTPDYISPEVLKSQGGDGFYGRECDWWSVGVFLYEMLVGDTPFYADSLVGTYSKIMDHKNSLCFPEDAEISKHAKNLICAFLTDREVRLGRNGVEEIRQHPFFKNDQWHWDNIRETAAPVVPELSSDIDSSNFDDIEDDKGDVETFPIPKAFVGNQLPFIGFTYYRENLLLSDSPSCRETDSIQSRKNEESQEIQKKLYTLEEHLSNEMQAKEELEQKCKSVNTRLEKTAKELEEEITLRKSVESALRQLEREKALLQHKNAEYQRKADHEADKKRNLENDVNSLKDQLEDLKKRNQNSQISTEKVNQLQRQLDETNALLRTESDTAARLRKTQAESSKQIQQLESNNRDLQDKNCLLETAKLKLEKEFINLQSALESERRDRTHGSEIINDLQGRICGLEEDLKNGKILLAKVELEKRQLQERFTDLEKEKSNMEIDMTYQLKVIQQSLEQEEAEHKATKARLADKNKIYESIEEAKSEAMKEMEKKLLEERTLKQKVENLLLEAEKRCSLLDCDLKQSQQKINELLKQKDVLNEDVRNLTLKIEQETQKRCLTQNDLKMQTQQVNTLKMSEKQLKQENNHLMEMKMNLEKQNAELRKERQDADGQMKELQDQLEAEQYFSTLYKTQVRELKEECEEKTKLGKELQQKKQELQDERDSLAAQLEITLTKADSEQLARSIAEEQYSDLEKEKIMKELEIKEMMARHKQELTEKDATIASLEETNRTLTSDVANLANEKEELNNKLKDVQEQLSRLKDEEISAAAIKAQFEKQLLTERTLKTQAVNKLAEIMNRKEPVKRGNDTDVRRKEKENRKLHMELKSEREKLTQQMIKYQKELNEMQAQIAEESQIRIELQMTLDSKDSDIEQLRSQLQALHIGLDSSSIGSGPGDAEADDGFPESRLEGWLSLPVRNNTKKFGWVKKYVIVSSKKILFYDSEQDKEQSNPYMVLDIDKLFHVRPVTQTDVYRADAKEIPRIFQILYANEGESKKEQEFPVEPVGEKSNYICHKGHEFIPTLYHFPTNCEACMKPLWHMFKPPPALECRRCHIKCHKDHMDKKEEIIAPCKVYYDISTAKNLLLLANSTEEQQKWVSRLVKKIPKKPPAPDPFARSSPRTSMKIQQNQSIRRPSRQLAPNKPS

Compound | inhibition
c1ccc(COc2ccc(Nc3ncnc4ccc(-c5ccco5)cc34)cc2)cc1 | 1.39%
COC(=O)Nc1nc2ccc(S(=O)(=O)c3ccc(NC(=O)Nc4cc(C(F)(F)F)ccc4F)cc3)cc2[nH]1 | 1.37%
CN(C)CCOc1ccc(-c2nc(-c3ccncc3)c(-c3ccc4c(c3)CC/C4=N\O)[nH]2)cc1 | 3.19%
CS(=O)(=O)CCNCc1ccc(-c2ccc3ncnc(Nc4ccc(OCc5ccccc5)c(C(F)(F)F)c4)c3c2)o1 | 2.7%
COc1cc2ncn(-c3cc(OCc4ccccc4C(F)(F)F)c(C(=O)N(C)C)s3)c2cc1OC | -0.35%
CC(C)COC(=O)c1ccc2c(c1)/C(=C/Nc1ccc(S(N)(=O)=O)cc1)C(=O)N2 | 6.15%
CCc1nn2ncccc2c1-c1ccnc(NC2CC2)n1 | 1.74%
CN1CCC(n2cnc(-c3ccc(F)cc3)c2-c2ccnc(Nc3ccccc3)n2)CC1 | 0.82%
FC(F)(F)c1cccc(-c2nn3ncccc3c2-c2ccnc(Nc3ccc4c(c3)OCCO4)n2)c1 | 0%
COc1ccc2[nH]c3c4[nH]c5ccc(OC)cc5c4c4c(c3c2c1)C(=O)NC4=O | 6.62%
CNC(=O)c1cccc(C#Cc2cncnc2Nc2ccc(OCc3cccc(F)c3)c(Cl)c2)c1 | 0.98%
COc1cc(N2CCN(C(C)C)CC2)ccc1Nc1nc(Nc2ccc(F)cc2C(N)=O)c2cc[nH]c2n1 | 4.69%
Fc1ccc(-c2cc(-c3c[nH]nc3-c3ccccn3)ccn2)cc1 | 2.91%
COc1cc2c(cc1Nc1nc(Nc3ccsc3C(N)=O)c3cc[nH]c3n1)N(C(=O)CN(C)C)CCC2(C)C | 29.2%
Fc1ccc(-c2nn3ccccc3c2-c2ccncc2)cc1 | 5.66%
CCCN(CCS(C)(=O)=O)Cc1ccc(-c2ccc3ncnc(Nc4ccc(OCc5cccc(F)c5)c(Cl)c4)c3c2)o1 | 1.92%
COc1cc(/C=N/Nc2ncnc3[nH]ncc23)ccc1O | 4.64%

Compound | inhibition
c1cc(-c2cnn3nc(N4CCOCC4)ccc23)nc(NC2CC2)n1 | 2.62%
CN1CCC(n2cnc(-c3ccc(F)cc3)c2-c2ccnc(N)n2)CC1 | 0.69%
Fc1ccc(-c2nn3ncccc3c2-c2ccnc(Nc3ccc4c(c3)OCCO4)n2)cc1 | 1.49%
COc1ccc(-c2oc3ncnc(N)c3c2-c2ccc(NC(=O)Nc3cc(C(F)(F)F)ccc3F)cc2)cc1 | 6.51%
CCN(CC)S(=O)(=O)c1ccc(OC)c(Nc2ncc(-c3ccccc3)o2)c1 | 1.64%
Cc1ccc(O)cc1Nc1ccnc2cc(-c3ccccn3)ccc12 | 2.07%
COc1ccc(-c2nn3ncccc3c2-c2ccnc(Nc3ccc4c(c3)OCCO4)n2)cc1 | -0.09%
COc1cccc(-n2ncc3c(N/N=C/c4ccc(F)cc4)ncnc32)c1 | 4.65%
CC1=C(C(=O)Nc2cc(Cl)c3[nH]ncc3c2)C(c2ccc(C(F)(F)F)cc2)CC(=O)N1 (stereo not drawn) | 72.3%
COc1cccc(-c2c[nH]c3c(N/N=C/c4ccncc4)ncnc23)c1 | 3.52%
CC(C)(CO)CNC(=O)c1ccc2c(c1)/C(=N/Nc1ccc(S(N)(=O)=O)cc1)C(=O)N2 | 0.95%
NS(=O)(=O)c1ccc(N/N=C2\C(=O)Nc3ccc4ncccc4c32)cc1 | 15.9%
CCn1c(-c2nonc2N)nc2cnc(Oc3cccc(NC(=O)c4ccc(N(C)C)cc4)c3)cc21 | 85.5%
c1ccc(-c2nc3n(c2-c2ccc4c(c2)OCO4)CCC3)nc1 | 5.54%
NC(=O)c1sc(-n2cnc3ccc(C(F)(F)F)cc32)cc1OCc1ccccc1Br | 2.8%
COc1ccc(-c2cc3c(N)ncnc3o2)cc1 | 0.73%
N#Cc1c(NC(=O)c2ccc(F)cc2)sc2c1CCCC2 | 0.42%
